An excerpt weighted towards active compounds, which were near 11% of everything screened.
HEK cytotox: kills HEK 293 cells. HEK 293 viability, ATP luminescence (CellTiter-Glo), 48-72 h. Potency, µM (top dose mostly 115 µM), for the others: at the top dose activity change, negative = cytotoxicity, usual class: inhibitors. 6.6% of 94,000 active. AID 1345083; further: on the % scale 0 is the no-effect control and ±100 the full control effect; nearly all actives have a fitted effect of over 60% in size
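qHTS cytotoxicity; HEK 293, 250 cells/well; compound pinned; 48 or 72 hr, 37 degree Celsius, 5% CO2, 95% humidity; CellTiter-Glo, 10 min RT; luminescence (ATP).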
FLuc inh-1: Photinus pyralis luciferase inhibition | P08659 | purified P. pyralis luciferase, luminescence, biochemical | Potency, µM (highest dose often 115 µM), usual class: inhibitors | 2.5% of 76,000 active | AID 1347043; further: on the % scale 0 is the no-effect control and ±100 the full control effect; nearly all actives have a fitted effect of over 65% in size
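Biochemical qHTS: compound (6-point titration) added to 10uM D-luciferin plus 10uM ATP in Tris acetate pH 7.5 buffer with Mg, Tween-20 and BSA, then purified enzyme at 10nM; light output imaged.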
3T3 cytotox: kills NIH 3T3 cells; Potency, µM (series often up to 96.7 µM), without a hit: top-dose activity change, negative = cytotoxicity, usual class: inhibitors; NIH 3T3 viability, CellTiter-Glo ATP luminescence, 48-72 h; 4.3% of 94,000 active; AID 1345082; further: on the % scale 0 is the no-effect control and ±100 the full control effect; nearly all actives have a fitted effect of over 55% in size
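First NIH 3T3 cells are plated at 400 cells/well; next compound is pinned in; then plates incubate 48 or 72 hr at 37 °C; finally CellTiter-Glo is added and luminescence read after 10 min.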
hNpr1 antagonist: antagonists of human natriuretic peptide receptor Npr1; P16066; HEK293 hNpr1 GloSensor cGMP, ANP-stimulated luminescence; Potency, µM (series often up to 46.3 µM), inactives show at the highest dose activity change, negative = inhibition, most hits filed as inhibitors; 1.6% of 76,000 active; AID 1347048; calls by dose curve; further: on the % scale 0 is the no-effect control and ±100 the full control effect; nearly all actives have a fitted effect of over 60% in size
Target sequence (P16066 whole entry, looked up): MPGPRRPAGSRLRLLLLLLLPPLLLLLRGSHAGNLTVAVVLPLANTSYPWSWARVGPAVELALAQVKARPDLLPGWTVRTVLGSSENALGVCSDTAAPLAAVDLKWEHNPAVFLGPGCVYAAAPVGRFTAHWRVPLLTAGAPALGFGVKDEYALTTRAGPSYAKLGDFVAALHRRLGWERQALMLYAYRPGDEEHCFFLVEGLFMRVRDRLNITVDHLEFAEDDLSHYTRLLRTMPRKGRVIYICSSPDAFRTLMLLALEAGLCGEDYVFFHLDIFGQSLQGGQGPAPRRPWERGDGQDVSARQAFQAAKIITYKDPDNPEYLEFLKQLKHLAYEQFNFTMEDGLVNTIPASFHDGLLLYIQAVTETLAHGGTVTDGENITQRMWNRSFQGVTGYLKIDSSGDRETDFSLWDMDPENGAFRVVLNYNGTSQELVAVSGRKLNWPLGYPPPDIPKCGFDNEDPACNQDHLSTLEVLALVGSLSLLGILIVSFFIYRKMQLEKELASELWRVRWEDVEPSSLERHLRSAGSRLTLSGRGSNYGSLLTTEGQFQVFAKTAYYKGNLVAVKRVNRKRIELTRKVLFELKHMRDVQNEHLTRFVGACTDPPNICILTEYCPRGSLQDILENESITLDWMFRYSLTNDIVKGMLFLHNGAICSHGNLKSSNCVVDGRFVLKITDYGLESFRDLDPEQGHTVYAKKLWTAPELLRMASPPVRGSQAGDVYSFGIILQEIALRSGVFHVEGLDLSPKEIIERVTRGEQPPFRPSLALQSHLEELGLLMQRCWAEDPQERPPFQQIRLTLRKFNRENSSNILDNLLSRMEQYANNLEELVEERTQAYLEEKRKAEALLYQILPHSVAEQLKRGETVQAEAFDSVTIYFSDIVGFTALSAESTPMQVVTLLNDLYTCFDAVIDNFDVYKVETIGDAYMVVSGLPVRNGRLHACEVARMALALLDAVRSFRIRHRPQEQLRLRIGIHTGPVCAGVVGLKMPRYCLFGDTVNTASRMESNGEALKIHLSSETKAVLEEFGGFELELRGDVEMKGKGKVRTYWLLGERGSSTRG
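HEK293 cells stably expressing human Npr1 and cGMP GloSensor pGS-40F, loaded 2 h with 2% GloSensor reagent, given compound 30 min at room temperature. Luminescence read before and 20 min after 0.1 nM hNppA.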
FLuc SDR no ATP: firefly luciferase binding stabilization, ATP absent; AID 1963318; shares compounds with FLuc inh-1; Purified FLuc-C-HiBiT, Nano-Glo HiBiT luminescence, no ATP; Potency, µM (titrated, usually from 32.7 µM), inactives show at the top dose activation (signal gain), actives largely listed as activators; 7.8% of 1,300 active; further: nearly all actives have a fitted effect of over 55% in size
FLuc SDR ATP: stabilizes firefly luciferase with ATP present; shares compounds with FLuc inh-1; 8.7% of 1,300 active; Potency, µM (top dose mostly 32.7 µM), for inactives: at the top dose activation (gain of signal), usual class: activators; purified FLuc-C-HiBiT + ATP, HiBiT complementation luminescence;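 further: signal reports ligand binding via conformational change of the enzyme rather than luciferase catalysis; % of control where 0% means no effect; nearly all actives have a fitted effect of over 55% in size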
FLuc inh-2: blocks firefly luciferase enzymatic activity; shares compounds with FLuc inh-1; purified FLuc-C-HiBiT enzyme, luciferin luminescence; Potency, µM (top dose mostly 32.7 µM), inactives show at the highest dose activity change, negative = inhibition, actives largely listed as inhibitors; 42% of 1,300 active; further: on the % scale 0 is the no-effect control and ±100 the full control effect; nearly all actives have a fitted effect of over 70% in size
The depositor's hits bear a star; i = inactive; ? = inconclusive; . = not tested or not shown; [ ] = another dose, or the depositor's remark. Unless noted, the call rests on the fitted dose curve; in most records, active means well fitted curve in the direction sought with a large enough effect; inconclusive means small, poorly fitted or top-dose-only effect, or another doubt; inactive means no such curve, though single readings can be large; an effect the other way counts as inactive or inconclusive. Potency means the concentration at half of the fitted maximal effect.

SMILES	HEK cytotox	FLuc inh-1	3T3 cytotox	hNpr1 antagonist	FLuc SDR no ATP	FLuc SDR ATP	FLuc inh-2
N#Cc1cccc(CN2CC(CNc3ccccc3)C3(C2)CN(c2ccccc2)C3)c1 (stereo unspecified)	?	i	-6.4%[138 µM]	4.0%[70.6 µM]	.	.	.
COc1ccc(CC(=O)N2CCCC(c3nn(-c4ccccn4)c(=O)[nH]3)C2)cc1 (stereo unspecified)	-2.7%	.	-8.1%	.	.	.	.
Oc1c(Br)cc(Br)cc1-c1nc2ccccc2s1	.	.	.	.	9.8%	7.9%	?
CCNC(=O)N[C@H]1[C@H](O)[C@@H](N2CCN(C(C)=O)CC2)[C@@H]2OC[C@H]1O2	-8.1%[172 µM]	i	-13.2%[174 µM]	3.2%[70.6 µM]	.	.	.
O=C(c1ccccc1)N1CCc2nc(-c3ccccc3)nc(-c3ccc(Cl)cc3)c2C1	?	i	?	-0.1%	.	.	.
O=C(Nc1ccc(F)cc1)c1cc2cccnn2n1	?	14.1µM*	?	4.0%[70.6 µM]	25.2%[49.3 µM]	18.8%[49.3 µM]	?
CC1=C[C@@H](CNC(=O)[C@@H]2CCCC[C@@H]2C(=O)O)[C@H](C(C)C)C[C@H]1Cc1nc2c(C)cccc2[nH]1	-15.5%	i	-4.3%	1.5%	.	.	.
Nc1nc2c([nH]c(=S)n2C2OC(CO)C(O)C2O)c(=O)[nH]1 (stereo unspecified)	.	.	.	.	-0.1%	-0.5%	2.48µM*
Oc1ccc(-c2nc3ccccn3c2Nc2ccc3c(c2)OCCO3)cc1	.	.	.	.	21.4%	16.9%	?
CN1CCC(NC(=O)C(C)(C)Oc2nn(Cc3ncccn3)c3ccccc23)CC1	.	.	.	.	14.1%[49.3 µM]	11.3%[49.3 µM]	-0.3%[49.3 µM]
Brc1ccccc1-c1nc(-c2ccccc2)no1	.	.	.	.	21.8%	?	3.51µM*
Cc1cccc(-n2ncc3c(N4CCCCCC4)ncnc32)c1	.	.	.	.	4.95µM*	?	0.881µM*
COc1ccccc1NC(=O)Cn1c(C)ccc(NC(=O)Nc2ccc(C)cc2)c1=O	?	0.631µM*	22.4µM*	?	?	?	0.7µM*
O=C(Nc1ccc([C@H]2OCC(=O)N(Cc3ccncc3)[C@@H]2CO)cc1)c1ccc(C(F)(F)F)cc1	20µM*	12.6µM*	?	?	19.2%	14.3%	?
CC1CCCN(c2ncnc3c2cnn3-c2ccc(Cl)cc2)C1 (stereo unspecified)	.	.	.	.	2.79µM*	0.248µM*	0.124µM*
CN(C)c1ccc2c(c1)CN(C(=O)c1cnn(C)c1)CCO2	-2.5%	.	-23.7%	.	.	.	.
Cn1ncc2c(C(=O)NC3CCCCC3)cc(-c3ccccc3F)nc21	-16.8%	.	-24.5%	.	.	.	.
O=C(CCC1CCCC1)N1CCCC(c2noc(COc3ccccc3)n2)C1 (stereo unspecified)	?	i	?	-19.1%	.	.	.
Cc1cccc(-c2nocc2CCC(=O)O)c1	-2.3%	?	-7.7%	-0.5%	.	.	.
CC(C)(CC(=O)O)CC(=O)N1CCN2C(=O)c3cc(-c4ccc(Cl)cc4)ccc3NC(=O)[C@H]2C1	0.3%	i	-1.4%	-2.9%	.	.	.
Cc1cc(=O)n(CC(=O)N[C@@H]2CCOC[C@H]2Oc2ccccn2)nc1C	i	i	i	0.7%	.	.	.
CCNc1cc(N2CCC(CCC(=O)NCCN3CCCCCC3)CC2)ncn1	-19.7%	i	-17.8%	0.8%	.	.	.
O=C(C1CCCN1C(=O)c1cccc(-c2cccnc2)c1)N1CCOCC1 (stereo unspecified)	i	.	-7.5%	.	.	.	.
CN1CCCN(C(=O)c2ccc(F)cc2)c2ccccc21	-17.7%	i	?	1.1%	.	.	.
CC1=C(C(=O)OC(C)(C)C)C(c2ccc(Cl)cc2)N2C(CC(=O)N3CCCC3)=CSC2=N1 (stereo unspecified)	?	i	?	-26.3%	.	.	.
SMILES	HEK cytotox	FLuc inh-1	3T3 cytotox	hNpr1 antagonist	FLuc SDR no ATP	FLuc SDR ATP	FLuc inh-2
CCN1CCC(N2CCC3(CC2)CC(C(=O)N2CCOCC2)N(C)C3)CC1 (stereo unspecified)	-3.1%	.	-11.6%	.	.	.	.
CC(C)(C)c1ccc(C(=O)Nc2ccc([C@H]3OCC(=O)N[C@@H]3CO)cc2)cc1	?	10µM*	89.1µM*	-0.6%[70.6 µM]	26.8%[49.3 µM]	15.6%[49.3 µM]	?
O=C(O)c1cccc(-c2noc(-c3ccccc3F)n2)c1	.	.	.	.	11.1µM*	0.005µM*	0.0062µM*
O=C(NCCNC(=O)c1cccc(Cl)c1)c1ccc(-c2cccc(C(F)(F)F)c2)cc1	-2.3%	.	-4.1%	.	.	.	.
CNC(=O)C1CCN(c2nccc(Nc3ccc(OC)cc3)n2)CC1	-19.7%[172 µM]	.	?	.	.	.	.
CCn1c(=O)c(C(=O)Nc2ccc(C(C)=O)cc2)nc2ccccc21	.	.	.	.	?	?	?
CNC(=O)c1cccc(-c2cnc(NC(=O)c3cn(C)cn3)c3c2CCO3)c1	.	.	.	.	22.6%[49.3 µM]	?	?
CCN(CC)c1cc(CCC(=O)O)ccn1	-7.4%	6.31µM*	1.3%	-26.7%	13.3%	1.57µM*	1.4µM*
COc1cc(OC)cc(C(=O)N2CCC3(CC2)NC(=O)N(c2cccc(F)c2)N3)c1	?	i	?	-1.2%	.	.	.
CCCc1ccc(-c2nc(C3CCOC3)no2)cc1 (stereo unspecified)	?	1.12µM*	-21.2%	?	14.9%	?	7µM*
CCOC(=O)c1cc(-c2ccccc2)nn1Cc1ccccc1	.	.	.	.	15.2%	11.8%	-5.7%
COc1ccccc1CC(=O)N1CCCc2ncc(C(=O)NCCOc3ccccc3)cc21	?	i	-23.0%	-8.1%	.	.	.
CC1(c2ccccc2)N(Cc2cccnc2)C(=O)OC12CCN(C(=O)c1ccc(F)cc1)CC2 (stereo unspecified)	i	i	?	0.0%	.	.	.
CC1CCCN(c2ncnc3c2cnn3-c2ccccc2)C1 (stereo unspecified)	.	.	.	.	2.48µM*	?	0.442µM*
CCc1ccc(CNC(=O)c2ccc3c(c2)N(CC)C2CCCCCN2C3=O)cc1 (stereo unspecified)	?	i	?	-8.0%	.	.	.
COc1ccc(NC(=O)c2cc3n(n2)CC(c2ccc4c(c2)OCO4)OC3)c(OC)c1 (stereo unspecified)	?	i	?	-4.6%	.	.	.
Cc1ccc(NC(=O)Nc2ccc(C)n(CC(=O)NC3CCCC3)c2=O)cc1	?	0.398µM*	?	?	1.57µM*	?	0.7µM*
Cc1c(C(=O)Nc2ccc(C(=O)O)cc2)nnn1-c1ccccc1	.	.	.	.	7µM*	0.0785µM*	0.0785µM*
COc1ccc(-c2ccc3ncc(Nc4cc(F)cc(N5CCOCC5)c4)n3n2)cc1OC	?	8.91µM*	17.8µM*	1.7%	18.8%	12.3%	?
